PubChem BioAssay (NCATS)
Results filed as inconclusive are left out. Activity calls are given as the source filed them. The call rests on the fitted dose curve; in most records, active means well fitted inhibition curve with a large enough effect; inconclusive means small, poorly fitted or top-dose-only effect; inactive means flat fitted curve, though single readings scatter.

system: CP260; experiment: qHTS profiling for inhibitors of Plasmodium falciparum proliferation (AID 504749); further: nearly all actives have a fitted effect of over 60% in size;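 on activity, negative = inhibition: 0% = DMSO vehicle and full inhibition = artemisinin control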; conditions: P. falciparum in erythrocytes, SYBR Green DNA, 72 h; series mostly up to 28.7 µM; activity, negative = inhibition: at the top concentration
Procedure, shortened: (§1)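 In a 72 h erythrocytic culture (37 C, humidified, 5% CO2) at 2.5% hematocrit and 0.3% starting parasitemia, compounds were tested; SYBR Green I in detergent lysis buffer stained parasite DNA overnight.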
Potency means the concentration at half of the fitted maximal effect.

| Structure (SMILES) | activity, negative = inhibition |
| --- | --- |
| CCOc1ccc(NC(=S)Nc2ccc(OCC)cc2)cc1 | -0.17% (inactive) |
| CC(C)c1nc(N(C)S(C)(=O)=O)nc(-c2ccc(F)cc2)c1/C=C/C(O)CC(O)CC(=O)O (configuration not stated) | 10.9% (inactive) |
| O=C(/C=C/c1cccc(F)c1)NC1CC1 | -8.71% (inactive) |

system: CP262; experiment: as above; conditions: P. falciparum in erythrocytes, SYBR Green DNA, 72 h; series mostly up to 28.7 µM; activity, negative = inhibition: at the top concentration
Procedure, shortened: as §1

| Structure (SMILES) | activity, negative = inhibition | Potency |
| --- | --- | --- |
| Cc1ccc(C(C)(C)c2ccc(C)cc2)cc1 | -2.52% (inactive) |  |
| N[C@H](CC(=O)O)C(=O)O | 13.8% (inactive) |  |
| O=C(O)COc1ccc(CCNS(=O)(=O)c2ccccc2)s1 | 5.13% (inactive) |  |
| O=S(=O)(O)CCCS(=O)(=O)O | 18.8% (inactive) |  |
| COC(=O)c1ccccc1O | 0% (inactive) |  |
| CC1(O)CCC(C(C)(C)O)CC1 (configuration not stated) | 0.615% (inactive) |  |
| COc1ccc(/C=C/C(=O)O)cc1 | -0.42% (inactive) |  |
| CC(=O)Nc1c(I)c(C(=O)O)c(I)c(N(C)C(C)=O)c1I | 4.92% (inactive) |  |
| Nc1ncnc2c1ncn2[C@H]1CC[C@@H](CO)O1 | -1.73% (inactive) |  |
| COC(=O)C(CN)c1c[nH]c2ccc(OC)cc12 (configuration not stated) | 0.429% (inactive) |  |
| CC/C(=C(/CC)c1ccc(OP(=O)(O)O)cc1)c1ccc(OP(=O)(O)O)cc1 | 14.5% (inactive) |  |
| CN1c2c(nc(N)[nH]c2=O)NCC1CNc1ccc(C(=O)NC(CCC(=O)O)C(=O)O)cc1 (configuration not stated) | 4.56% (inactive) |  |
| CC(C)(CO)[C@@H](O)C(=O)NCCC(=O)NCCSSCCNC(=O)CCNC(=O)[C@H](O)C(C)(C)CO | 14.5% (inactive) |  |
| CCCC(=O)O | 11.1% (inactive) |  |
| CCSc1ccc2c(c1)N(CCCN1CCN(C)CC1)c1ccccc1S2 | -0.131% [at 12.8 µM] (inactive) |  |
| CC1=CC(=C(c2ccc(N)cc2)c2ccc(N)cc2)C=CC1=N |  | 4.78 µM (active) |
| CC1=CC(=O)NS(=O)(=O)O1 | -0.0316% (inactive) |  |
| CC1CCCCN1CCCOC(=O)c1ccccc1 (configuration not stated) | -13.9% (inactive) |  |
| COC(=O)CC[C@H](N)C(=O)O | 0% (inactive) |  |
| C[C@H](CCC(=O)O)[C@H]1CC[C@H]2[C@@H]3CC[C@@H]4C[C@H](O)CC[C@]4(C)[C@H]3C[C@H](O)[C@]12C | -1.02% (inactive) |  |

| Structure (SMILES) | activity, negative = inhibition | Potency |
| --- | --- | --- |
| CO | 1.83% (inactive) |  |
| C=CCN1CCCC1CNC(=O)c1cc(S(N)(=O)=O)cc(OC)c1OC (configuration not stated) | 9.59% (inactive) |  |
| CC/C=C\C/C=C\C/C=C\C/C=C\C/C=C\C/C=C\CCC(=O)O | 1.08% (inactive) |  |
| COc1cc2c(cc1OC)[C@@H](Cc1cc(OC)c(OC)c(OC)c1)[N+](C)(CCCOC(=O)CC/C=C/CCC(=O)OCCC[N+]1(C)CCc3cc(OC)c(OC)cc3[C@H]1Cc1cc(OC)c(OC)c(OC)c1)CC2 (some centres not stated) | -1.23% (inactive) |  |
| CCCOC(=O)c1ccccc1O | -0.692% (inactive) |  |
| CC/C=C\C/C=C\C/C=C\CCCCCCCC(=O)O | 1.05% (inactive) |  |
| NC(=O)[C@H]1O[C@@H](O)[C@H](O)[C@@H](O)[C@@H]1O | 1.78% (inactive) |  |
| CCCCCCCCCCCCOCCCN | -0.013% (inactive) |  |
| CC(C)(C)c1ccc2c(S(=O)(=O)O)c(C(C)(C)C)ccc2c1 | -1.3% (inactive) |  |
| COC(=O)CCC[N+](C)(C)C | -1.19% (inactive) |  |
| CNC(=O)OCc1cccc(COC(=O)NC)n1 | 24.4% (inactive) |  |
| O=C(NCCNCC(O)COc1ccc(O)cc1)N1CCOCC1 (configuration not stated) | 12.2% (inactive) |  |
| OC[C@H]1O[C@@H]2O[C@H]3[C@H](O)[C@@H](O)[C@@H](O[C@H]4[C@H](O)[C@@H](O)[C@@H](O[C@H]5[C@H](O)[C@@H](O)[C@@H](O[C@H]6[C@H](O)[C@@H](O)[C@@H](O[C@H]7[C@H](O)[C@@H](O)[C@@H](O[C@H]1[C@H](O)[C@H]2O)O[C@@H]7CO)O[C@@H]6CO)O[C@@H]5CO)O[C@@H]4CO)O[C@@H]3CO | -3.32% (inactive) |  |
| CCCCCCCCCCCCCCCCCCCCCC(=O)Nc1ccn([C@@H]2O[C@H](CO)[C@@H](O)[C@@H]2O)c(=O)n1 | 0% (inactive) |  |
| CCCCCCCCCCCCCCCCCC[N+](C)(C)CCC[Si](OC)(OC)OC | 1.24% (inactive) |  |
| OB(O)O | 5% (inactive) |  |
| CCOc1ccc(NC(=S)Nc2ccc(OCC)cc2)cc1 | -2.04% (inactive) |  |
| CC(C)c1nc(N(C)S(C)(=O)=O)nc(-c2ccc(F)cc2)c1/C=C/C(O)CC(O)CC(=O)O (configuration not stated) | -0.986% (inactive) |  |
| O=C(/C=C/c1cccc(F)c1)NC1CC1 | 0.565% (inactive) |  |
